One experiment addresses Albumin (Bos taurus) (UniProt P02769). Nature of the experiment: compounds binding labelled BSA control protein – biochemical, small-molecule microarray, Alexa647 label, 635/667 nm fluorescence, artefact control for SMM control protein annotation, profiling panel (AID 1118).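 Further: score merges 667 nm emission intensity and signal-to-noise per printed compound spot.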 The conditions noted are these: BSA-A647 binding, fluorescence 635 nm, higher = more signal.
Experiment [1] can be described thus: probe aXIP binding to arrayed compounds – biochemical, NeuroSMM set, 635/667 nm fluorescence, primary screen (AID 1119).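 Further: probe is the protein aXip251-270 applied at 1 µg/mL to compound-printed slides; binding of probe to printed compounds measured as 667 nm fluorescence plus signal to noise.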 The conditions noted are these: small-molecule microarray, higher = more signal, called active from +8 up or from −8 down.
Experiment [2] can be described thus: probe aNOTCH3 binding on compound microarray – biochemical, small-molecule microarray, 635/667 nm fluorescence, primary screen (AID 1120).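 Further: probe is a biotin-tagged antibody raised against NOTCH3 rather than NOTCH3 protein; score merges spot fluorescence near 667 nm with spot signal to noise.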 The conditions noted are these: higher = more signal.
The nature of experiment [3]: probe aNOTCH2 binding on compound microarray – biochemical, small-molecule microarray, 635/667 nm fluorescence, primary screen (AID 1121).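 Further: score merges feature fluorescence read at 667 nm with its signal to noise.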 The conditions noted are these: higher = more signal.
Experiment [4] has as its target Carbonic anhydrase 2 (Homo sapiens) (UniProt P00918). Nature of the experiment: compounds binding carbonic anhydrase 2 – biochemical, small-molecule microarray, Alexa647-labelled CAII, profiling panel (AID 1122). The conditions noted are these: CAII-A647 binding fluorescence, higher = more signal.
Experiment [5] is described as follows: COS7 lysate on small-molecule microarray, probe aHis, 635 nm (AID 1123).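 Further: z-score combines 667nm fluorescence intensity with signal-to-noise per printed compound spot.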 The settings on record: COS7 cell lysate, fluorescence, higher = more signal.
Experiment [6] can be described thus: probe aLAP1 signal on lysate-treated microarray – cell lysate, small-molecule microarray, COS7 lysate, primary screen (AID 1124).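 Further: lysate comes from COS7 cells expressing LAP1 and is applied at 0.3 µg/mL; score merges spot fluorescence near 667 nm with signal-to-noise over triplicate slides.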 The settings on record: probe aLAP1, fluorescence, higher = more signal.
In a further experiment the test system is Sam68 (KHDRBS1). As to the kind of experiment: compounds binding KHDRBS1 protein – biochemical, small-molecule microarray, 635 nm fluorescence, primary screen (AID 1125).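 Further: score merges 667 nm channel intensity with signal to noise over triplicate slides.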 The conditions noted are these: higher = more signal.
Experiment [7] relates to Chordin-like protein 2 (CHRDL2). Nature of the experiment: compounds binding chordin-like 2 – biochemical, small-molecule microarray, 635 nm fluorescence, primary screen (AID 1126).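 Further: printed compound slides probed with Chrdl2 protein at 4 µg/mL for 1 h at 4 C; score merges 667 nm emission intensity with signal to noise over three replicate slides.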 The settings on record: fluorescence 635 nm, higher = more signal.
In experiment [8] the target is Concanavalin-A (Canavalia ensiformis) (UniProt P02866). As to the kind of experiment: compounds binding concanavalin A lectin – biochemical, small-molecule microarray, Alexa647 label, 635 nm, artefact control for SMM control protein annotation, primary screen (AID 1127).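 Further: z combines 667 nm emission intensity with signal-to-noise across three replicate slides.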 The settings on record: ConA-A647 binding fluorescence, higher = more signal.
Sequence of Concanavalin-A (Canavalia ensiformis) (P02866 whole entry, looked up): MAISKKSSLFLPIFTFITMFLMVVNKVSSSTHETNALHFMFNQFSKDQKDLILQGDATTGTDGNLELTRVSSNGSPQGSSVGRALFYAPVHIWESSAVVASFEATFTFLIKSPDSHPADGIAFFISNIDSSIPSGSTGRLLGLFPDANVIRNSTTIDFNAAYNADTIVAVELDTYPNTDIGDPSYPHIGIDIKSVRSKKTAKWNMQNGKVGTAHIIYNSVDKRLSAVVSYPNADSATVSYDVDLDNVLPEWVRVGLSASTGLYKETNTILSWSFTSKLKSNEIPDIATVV
Experiment [9] is described as follows: compounds binding Alexa647 anti-His antibody – biochemical, small-molecule microarray, 635 nm fluorescence, artefact control for SMM control protein annotation, primary screen (AID 1128).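 Further: score merges feature fluorescence with signal-to-noise for each printed compound spot.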 The settings on record: higher = more signal.
Experiment [10] deals with Human papillomavirus type 1a E7 protein (residues 1-88). Nature of the experiment: HPV1a E7 small-molecule binders, primary screen, biochemical, small-molecule microarray, residues 1-88, 635 nm (AID 1129). The settings on record: small-molecule microarray binding, fluorescence 635 nm; higher = more signal.
In experiment [11] the target is Focal adhesion kinase 1 (Homo sapiens) (UniProt Q05397). As to the kind of experiment: PTK2 protein binding on printed compound slides – biochemical, small-molecule microarray, 635/667 nm fluorescence, BSA, DTT, primary screen (AID 1130).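 Further: composite of spot emission at 667 nm and signal to noise over triplicate slides.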 The conditions noted are these: 635 nm fluorescence, higher = more signal.
Sequence of Focal adhesion kinase 1 (Homo sapiens) (Q05397 whole entry, looked up): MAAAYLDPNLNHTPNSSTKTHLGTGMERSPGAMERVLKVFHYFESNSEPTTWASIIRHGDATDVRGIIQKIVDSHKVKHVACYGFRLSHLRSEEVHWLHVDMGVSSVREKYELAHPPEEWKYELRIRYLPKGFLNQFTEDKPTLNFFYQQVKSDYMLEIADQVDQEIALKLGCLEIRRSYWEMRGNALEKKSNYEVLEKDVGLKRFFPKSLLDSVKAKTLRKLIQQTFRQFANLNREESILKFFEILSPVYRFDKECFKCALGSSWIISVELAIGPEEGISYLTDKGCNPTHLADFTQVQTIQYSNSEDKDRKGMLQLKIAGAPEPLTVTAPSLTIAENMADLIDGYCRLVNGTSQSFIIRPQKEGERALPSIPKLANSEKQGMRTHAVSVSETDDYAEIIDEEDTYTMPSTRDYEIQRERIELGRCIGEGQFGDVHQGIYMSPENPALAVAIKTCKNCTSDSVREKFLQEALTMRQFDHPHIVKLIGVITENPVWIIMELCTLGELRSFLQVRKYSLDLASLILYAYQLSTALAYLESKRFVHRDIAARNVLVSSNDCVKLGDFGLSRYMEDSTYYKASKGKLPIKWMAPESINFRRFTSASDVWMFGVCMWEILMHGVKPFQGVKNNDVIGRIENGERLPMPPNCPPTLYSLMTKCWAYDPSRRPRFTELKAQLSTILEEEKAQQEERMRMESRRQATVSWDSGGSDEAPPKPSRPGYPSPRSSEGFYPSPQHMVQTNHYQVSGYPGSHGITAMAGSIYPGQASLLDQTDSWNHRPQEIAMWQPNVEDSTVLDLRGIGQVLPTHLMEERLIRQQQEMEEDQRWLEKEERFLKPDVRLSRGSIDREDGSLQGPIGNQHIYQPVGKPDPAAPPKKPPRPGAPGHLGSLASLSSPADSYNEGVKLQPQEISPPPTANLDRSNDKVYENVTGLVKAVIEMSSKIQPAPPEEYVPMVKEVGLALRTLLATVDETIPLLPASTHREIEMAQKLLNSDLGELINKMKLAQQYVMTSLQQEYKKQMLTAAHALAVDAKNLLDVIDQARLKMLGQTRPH
The subject of experiment [12] is Fibrinogen (Alexa647-labelled). As to the kind of experiment: Alexa647-fibrinogen binding to printed small molecules – biochemical, small-molecule microarray, 635/667 nm fluorescence, artefact control for SMM control-protein annotation, profiling panel (AID 1131).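 Further: z-score merges 667 nm fluorescence with per-spot signal-to-noise over triplicate slides.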 The conditions noted are these: fibrinogen-A647 binding fluorescence, higher = more signal.
Experiment [13] concerns the target Follistatin (Homo sapiens) (UniProt P19883). Nature of the experiment: FST protein binding to printed compounds – biochemical, small-molecule microarray, 635/667 nm fluorescence, primary screen (AID 1132). The conditions noted are these: 635 nm fluorescence, higher = more signal.
Experiment [14] has as its target Fibroblast growth factor 2 (Homo sapiens) (UniProt P09038). As to the kind of experiment: basic fibroblast growth factor binding to printed compounds – biochemical, small-molecule microarray, 635/667 nm fluorescence, primary screen (AID 1133). The settings on record: FGF2, fluorescence 635/667, higher = more signal.
Experiment [15] can be described thus: JC-1 mitochondrial potential readout, lung cancer cells – cell-based, A549, JC-1 fluorescence, basal, 24 h, 100 nL, profiling panel (AID 1138).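 Further: A549 lung adenocarcinoma cells under basal conditions with no added stimulus; test concentration not given here.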 The settings on record: higher = more signal.
In another experiment the test system is Lefty1. Nature of the experiment: Lefty1 protein binding to printed compounds – biochemical, small-molecule microarray, 635/667 nm fluorescence, primary screen (AID 1139). The conditions noted are these: fluorescence 635/667, higher = more signal.
Experiment [16] has as its system wheat germ agglutinin (Triticum aestivum), Alexa647-labelled. As to the kind of experiment: Alexa647-WGA lectin binding to printed small molecules – biochemical, small-molecule microarray, 635/667 nm fluorescence, artefact control for SMM control-protein annotation, profiling panel (AID 1140).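 Further: score merges 667 nm feature emission with signal to noise over triplicate slides.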 The conditions noted are these: WGA-A647 binding, 635 nm fluorescence, higher = more signal.

Experiment [17] addresses Luciferin 4-monooxygenase (Photinus pyralis) (UniProt P08659). Nature of the experiment: inhibition of purified Photinus pyralis luciferase – biochemical, luminescence, purified enzyme, 2006 set, primary screen (AID 1141).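 Further: cell-free assay with purified firefly luciferase at 100 ng per well in PBS; test concentration not given here.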 The conditions noted are these: purified firefly luciferase, SteadyGlo luminescence, 30 min; higher = more signal, called active from +8 up or from −8 down.

Each structure is given as a SMILES string. Calls of active or inactive are those of the source.

Sequence of Follistatin (Homo sapiens) (P19883 whole entry, looked up): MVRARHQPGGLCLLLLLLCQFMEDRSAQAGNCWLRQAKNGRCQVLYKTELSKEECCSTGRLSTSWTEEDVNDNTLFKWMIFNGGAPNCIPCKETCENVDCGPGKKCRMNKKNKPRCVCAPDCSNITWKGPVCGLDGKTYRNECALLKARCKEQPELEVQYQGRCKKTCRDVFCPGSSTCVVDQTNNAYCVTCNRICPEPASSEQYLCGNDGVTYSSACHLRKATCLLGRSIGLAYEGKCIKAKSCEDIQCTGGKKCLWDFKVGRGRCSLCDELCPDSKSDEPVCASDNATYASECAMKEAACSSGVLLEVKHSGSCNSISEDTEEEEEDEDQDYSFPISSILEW
Sequence of Albumin (Bos taurus) (P02769 whole entry, looked up): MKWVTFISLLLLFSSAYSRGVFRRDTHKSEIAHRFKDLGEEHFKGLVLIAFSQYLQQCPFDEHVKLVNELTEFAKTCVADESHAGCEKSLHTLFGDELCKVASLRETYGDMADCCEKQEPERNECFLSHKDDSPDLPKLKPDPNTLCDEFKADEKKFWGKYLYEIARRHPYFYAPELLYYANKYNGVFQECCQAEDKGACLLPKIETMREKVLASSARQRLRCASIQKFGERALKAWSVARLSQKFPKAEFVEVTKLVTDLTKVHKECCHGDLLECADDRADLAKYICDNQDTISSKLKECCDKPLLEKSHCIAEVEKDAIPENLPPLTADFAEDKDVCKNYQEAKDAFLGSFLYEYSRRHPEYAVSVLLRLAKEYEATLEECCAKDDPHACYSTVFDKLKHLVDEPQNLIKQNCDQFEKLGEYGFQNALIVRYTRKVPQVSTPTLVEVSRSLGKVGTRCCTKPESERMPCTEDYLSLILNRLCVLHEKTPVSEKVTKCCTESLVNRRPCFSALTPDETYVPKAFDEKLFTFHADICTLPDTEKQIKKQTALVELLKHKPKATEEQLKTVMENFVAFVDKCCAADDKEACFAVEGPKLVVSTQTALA
Sequence of Luciferin 4-monooxygenase (Photinus pyralis) (P08659 whole entry, looked up): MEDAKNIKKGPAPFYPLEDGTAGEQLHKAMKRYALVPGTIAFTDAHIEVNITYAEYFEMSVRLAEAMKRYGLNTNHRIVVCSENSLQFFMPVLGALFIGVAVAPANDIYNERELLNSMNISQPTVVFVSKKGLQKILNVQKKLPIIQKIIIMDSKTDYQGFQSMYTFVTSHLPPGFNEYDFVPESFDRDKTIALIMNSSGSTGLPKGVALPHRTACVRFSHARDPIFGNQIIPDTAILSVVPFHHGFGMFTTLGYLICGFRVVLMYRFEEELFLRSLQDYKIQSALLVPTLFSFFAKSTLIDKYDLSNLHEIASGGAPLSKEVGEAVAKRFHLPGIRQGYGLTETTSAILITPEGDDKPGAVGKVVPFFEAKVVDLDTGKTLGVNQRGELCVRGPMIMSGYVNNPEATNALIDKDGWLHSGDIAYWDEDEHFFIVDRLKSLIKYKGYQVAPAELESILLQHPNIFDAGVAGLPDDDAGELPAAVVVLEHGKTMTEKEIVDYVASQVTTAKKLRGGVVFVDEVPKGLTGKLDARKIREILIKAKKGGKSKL
Sequence of Fibroblast growth factor 2 (Homo sapiens) (P09038 whole entry, looked up): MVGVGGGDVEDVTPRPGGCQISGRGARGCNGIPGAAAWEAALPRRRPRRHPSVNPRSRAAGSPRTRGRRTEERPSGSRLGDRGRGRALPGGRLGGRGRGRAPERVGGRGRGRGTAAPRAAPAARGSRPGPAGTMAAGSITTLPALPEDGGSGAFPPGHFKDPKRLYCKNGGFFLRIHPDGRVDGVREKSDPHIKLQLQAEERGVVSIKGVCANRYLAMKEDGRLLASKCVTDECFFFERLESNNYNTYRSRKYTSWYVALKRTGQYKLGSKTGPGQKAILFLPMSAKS

Take `C=CCC(OC(C)=O)[C@@H]1[C@@H](N(Cc2cc3ccccc3o2)C(=O)Cc2ccc(OC)cc2)c2cc(OCCCO)ccc2N1C(=O)c1ccc2ccccc2n1` (stereo not given in full): the composite z-score is 0.277 in the experiment with Albumin (Bos taurus); 0.0642 in experiment [2]; -0.0303 in experiment [3]; -0.0176 in [4]; 0.361 in [5]; -0.156 in experiment [6]. Further, the composite z-score was -0.11 with Sam68 (KHDRBS1); 0.498 in experiment [7]; 0.0557 in experiment [8]; 0.264 in experiment [9]; -0.314 in [10]; 0.138 in experiment [11]. In addition, the composite z-score in [12] is 0.301; in [13] it was 0.654; in experiment [14], 0.0376; in the experiment on Lefty1, 0.0249; in experiment [16] it was -0.0063. Also, the composite Z-score in experiment [1] is -0.0847 (inactive). Also, the z-score in experiment [15] is -0.194; in [17], -0.219 (inactive).
Take `CC(C)NC(=O)[C@@]1(C)c2ccccc2C(=O)N(Cc2ccccc2)[C@H]1c1ccc(CO)cc1`: the composite z-score with Albumin (Bos taurus) was 0.489; in [2], -0.432; in experiment [3], -0.153; in experiment [4], 0.692; in experiment [5] it was 1.86; in experiment [6], 0.329. For the same compound, the composite z-score in the experiment on Sam68 (KHDRBS1) is 0.696; in experiment [7], -1.6; in experiment [8] it was 0.537; in experiment [9], 2.31; in experiment [10], 0.244; in experiment [11] it was -0.226. For the same compound, the composite z-score in [12] is -0.722; in experiment [13], -0.4; in [14], -0.719; with Lefty1, -0.189; in [16], 0.948. Moreover, the composite Z-score in experiment [1] is -0.621 (inactive). Besides, the z-score in [15] is 0.648; in [17], -1.09 (inactive).
For the compound `N#Cc1ccc(-c2cccc(=O)o2)cc1`, the composite z-score was 0.341 with Albumin (Bos taurus); 0.0426 in [2]; -0.0928 in [3]; 0.0483 in [4]; 0.365 in experiment [5]; -0.0816 in experiment [6]. The composite z-score in the experiment with Sam68 (KHDRBS1) worked out at 0.808; in [7], 0.252; in [8] it was 0.411; in experiment [9], 0.212; in experiment [10], 0.651; in [11], 0.111. The composite z-score in experiment [12] was 0.474; in [13], 0.268; in [14], 0.185; in the experiment on Lefty1, 0.249; in experiment [16] it was 0.48. Also, the composite Z-score in [1] was -0.0662 (inactive). In addition, the z-score is -0.119 in experiment [15] and 1.68 (inactive) in [17].
For `C[N+](C)(C)CCCC[C@@H]1NC(=O)[C@@H]2C[C@H](C(=O)NCc3ccc(F)cc3)[C@H](c3ccc(O)cc3)N2C1=O`, the composite z-score with Albumin (Bos taurus) is -0.635; in experiment [2] it was -0.307; in experiment [3] it was -0.0662; in [4], 0.413; in [5], 0.933; in experiment [6] it was 0.873. The composite z-score in the experiment on Sam68 (KHDRBS1) is -0.636; in experiment [7], 0.189; in experiment [8], 0.607; in experiment [9], 0.928; in experiment [10] it was -0.321; in [11] it was 0.951. The composite z-score was -0.965 in experiment [12]; 1.34 in [13]; 1.6 in experiment [14]; 0.0338 in the experiment on Lefty1; -0.3 in experiment [16]. In [1], the composite Z-score is -0.43 (inactive). Besides, the z-score in experiment [15] is 0.526; in experiment [17], -0.41 (inactive).
Consider `COc1cc(C(O)C2C=CC3C(=O)N(c4ccccc4)C(=O)C3N2Nc2ccccc2)cc(OC)c1OC` (stereo not given), for which the composite z-score with Albumin (Bos taurus) was 0.993; in [2], 0.416; in [3] it was -0.0742; in experiment [4] it was 0.573; in experiment [5] it was 2.89; in experiment [6], 0.496. Further, the composite z-score with Sam68 (KHDRBS1) is 1.31; in experiment [7] it was -0.872; in experiment [8], 1.15; in [9], 1.04; in experiment [10] it was 1.21; in experiment [11], 0.655. Moreover, the composite z-score in experiment [12] is 1; in [13] it was 1.14; in experiment [14], -0.085; in the experiment on Lefty1, -0.383; in experiment [16], 1.24. Besides, the composite Z-score in [1] was 0.328 (inactive). Further, the z-score was -0.193 in [15] and -0.171 (inactive) in [17].
